Test results from the supplement of paper PMC10849652.
About 8,800 targets were measured; listed, in parts, are those with a hit and a random draw of the rest. About 0.5% of all pairs of compound and target were hits.

Tests used:
Test in all cases: log2 fold change, soluble protein after heating vs DMSO (PISA); higher = thermal stabilisation; K562 lysate, 10 uM; active = over 0.2 and 3.5 SD of the protein, either way, in both replicates (recomputed)
alvocidib = compound: CN1CC[C@H](c2c(O)cc(O)c3c(=O)cc(-c4ccccc4Cl)oc23)[C@H](O)C1 [alvocidib]
Procedure, shortened: (§1)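 Quantification was by TMTpro 16plex LC-MS/MS with equalised channel sums, applied to the supernatant after 21,000xg for 90 min. Samples were crude K562 extract at 1 mg/mL protein in PBS pH 7.4 with 1 mM MgCl2, treated with 10 μM compound for 30 min, heated for 3 min across 48°C-58°C, pooled and brought to 0.5% NP-40 at 4°C. Values are log-two fold changes in thermal stability relative to solvent controls, from duplicates.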

Tubastatin A = compound: CN1CCc2c(c3ccccc3n2Cc2ccc(C(=O)NO)cc2)C1 [Tubastatin A]
Procedure, shortened: as §1

[1] = compound: CNC(=O)C1=CC=CC=C1NC2=NC(=NC=C2Cl)NC3=C(C=C(C=C3)N4CCOCC4)OC
Procedure, shortened: as §1

defactinib = compound: CNC(=O)c1ccc(Nc2ncc(C(F)(F)F)c(NCc3nccnc3N(C)S(C)(=O)=O)n2)cc1 [defactinib]
Procedure, shortened: as §1

[2] = compound: CNc1nc(-c2ccc3c(N)n[nH]c3c2)cc(N2C[C@@H](C(=O)NC3CCCCC3)CC[C@H]2C)n1
Procedure, shortened: as §1

encorafenib = compound: COC(=O)N[C@@H](C)CNc1nccc(-c2cn(C(C)C)nc2-c2cc(Cl)cc(NS(C)(=O)=O)c2F)n1 [encorafenib]
Procedure, shortened: as §1

[3] = compound: COC(=O)[C@H](CCSC)NC(=O)C1=C(C=C(C=C1)NC[C@H](CS)N)C2=CC=CC=C2
Procedure, shortened: as §1

alisertib = compound: COc1cc(Nc2ncc3c(n2)-c2ccc(Cl)cc2C(c2c(F)cccc2OC)=NC3)ccc1C(=O)O [alisertib]
Procedure, shortened: as §1

[4] = compound: COc1cc2nc(-c3cc(F)ccc3O)nc(N[C@@H]3CNC[C@H]3C(C)(C)O)c2cc1OC
Procedure, shortened: as §1

gefitinib = compound: COc1cc2ncnc(Nc3ccc(F)c(Cl)c3)c2cc1OCCCN1CCOCC1 [gefitinib]
Procedure, shortened: as §1

lapatinib = compound: CS(=O)(=O)CCNCc1ccc(-c2ccc3ncnc(Nc4ccc(OCc5cccc(F)c5)c(Cl)c4)c3c2)o1 [lapatinib]
Procedure, shortened: as §1

pictilisib = compound: CS(=O)(=O)N1CCN(Cc2cc3nc(-c4cccc5[nH]ncc45)nc(N4CCOCC4)c3s2)CC1 [pictilisib]
Procedure, shortened: as §1

crizotinib = compound: C[C@@H](Oc1cc(-c2cnn(C3CCNCC3)c2)cnc1N)c1c(Cl)ccc(F)c1Cl [crizotinib]
Procedure, shortened: as §1

[5] = compound: C[C@H](C1=CC=C(C=C1)C(=O)NC2=C3C=CNC3=NC=C2)N
Procedure, shortened: as §1

duvelisib = compound: C[C@H](Nc1ncnc2nc[nH]c12)c1cc2cccc(Cl)c2c(=O)n1-c1ccccc1 [duvelisib]
Procedure, shortened: as §1

gandotinib = compound: Cc1cc(Nc2cc(CN3CCOCC3)c3nc(C)c(Cc4ccc(Cl)cc4F)n3n2)n[nH]1 [gandotinib]
Procedure, shortened: as §1

tozasertib = compound: Cc1cc(Nc2cc(N3CCN(C)CC3)nc(Sc3ccc(NC(=O)C4CC4)cc3)n2)n[nH]1 [tozasertib]
Procedure, shortened: as §1

doramapimod = compound: Cc1ccc(-n2nc(C(C)(C)C)cc2NC(=O)Nc2ccc(OCCN3CCOCC3)c3ccccc23)cc1 [doramapimod]
Procedure, shortened: as §1

bafetinib = compound: Cc1ccc(NC(=O)c2ccc(CN3CC[C@H](N(C)C)C3)c(C(F)(F)F)c2)cc1Nc1nccc(-c2cncnc2)n1 [bafetinib]
Procedure, shortened: as §1

[6] = compound: Cc1cccc(CC(=O)N2CCc3c2ccc(-c2cn(C)c4ncnc(N)c24)c3F)n1
Procedure, shortened: as §1

Measured: log2 fold change

EEF1A1, A0A087WVQ9
inactive: alvocidib -0.005 | Tubastatin A -0.102 | [1] 0.042 | defactinib 0.062 | [2] 0.071 | encorafenib 0.011 | [3] 0.115 | alisertib -0.073 | [4] 0.026 | gefitinib -0.054 | lapatinib 0.028 | pictilisib -0.038 | crizotinib -0.02 | [5] 0.07 | duvelisib -0.021 | gandotinib 0.017 | tozasertib -0.08 | doramapimod -0.069 | bafetinib 0.068 | [6] -0.129

FAU (UniProt E9PR30)
active: [5] 0.293
inactive: alvocidib 0.073 | Tubastatin A 0.02 | [1] -0.087 | defactinib 0.003 | [2] 0.013 | encorafenib -0.04 | [3] 0.013 | alisertib 0.035 | [4] -0.016 | gefitinib -0.044 | lapatinib -0.018 | pictilisib 0.02 | crizotinib -0.055 | duvelisib 0.047 | gandotinib -0.105 | tozasertib -0.027 | doramapimod 0.071 | bafetinib -0.019 | [6] -0.121

ERAL1 (UniProt O75616)
UniProt O75616, sequence (O75616 whole entry, looked up): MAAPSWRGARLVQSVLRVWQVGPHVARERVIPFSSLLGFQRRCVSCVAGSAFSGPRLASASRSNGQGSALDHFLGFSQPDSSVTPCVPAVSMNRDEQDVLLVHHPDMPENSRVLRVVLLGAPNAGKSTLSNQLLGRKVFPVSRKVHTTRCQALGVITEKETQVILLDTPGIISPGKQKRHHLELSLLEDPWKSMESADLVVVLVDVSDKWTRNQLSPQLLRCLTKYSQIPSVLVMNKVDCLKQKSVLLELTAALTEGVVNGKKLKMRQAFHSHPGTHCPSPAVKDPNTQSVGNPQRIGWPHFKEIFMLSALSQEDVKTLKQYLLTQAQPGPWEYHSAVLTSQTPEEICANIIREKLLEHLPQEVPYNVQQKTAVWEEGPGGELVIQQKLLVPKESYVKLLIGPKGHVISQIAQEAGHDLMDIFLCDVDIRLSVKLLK
inactive: alvocidib 0.005 | Tubastatin A -0.151 | [1] -0.03 | defactinib 0.027 | [2] -0.015 | encorafenib -0.018 | [3] 0.058 | alisertib -0.008 | [4] 0.016 | gefitinib 0.02 | lapatinib 0.075 | pictilisib -0.025 | crizotinib -0.035 | [5] -0.152 | duvelisib 0.014 | tozasertib 0.041 | doramapimod 0.006 | bafetinib -0.079 | [6] 0.03
active: gandotinib 0.321

FHOD1 (UniProt Q9Y613)
inactive: alvocidib -0.034 | Tubastatin A -0.129 | [1] 0.014 | defactinib 0.033 | [2] 0.006 | encorafenib 0.021 | [3] 0.028 | alisertib 0.011 | [4] 0.002 | gefitinib -0.013 | lapatinib -0.018 | pictilisib -0.011 | crizotinib -0.014 | [5] 0.017 | duvelisib -0.023 | gandotinib -0.141 | tozasertib 0.008 | doramapimod 0.045 | bafetinib -0.063 | [6] 0.035

DYNC1I2 isoform 5 (UniProt Q13409)
UniProt Q13409, sequence (Q13409 whole entry, looked up): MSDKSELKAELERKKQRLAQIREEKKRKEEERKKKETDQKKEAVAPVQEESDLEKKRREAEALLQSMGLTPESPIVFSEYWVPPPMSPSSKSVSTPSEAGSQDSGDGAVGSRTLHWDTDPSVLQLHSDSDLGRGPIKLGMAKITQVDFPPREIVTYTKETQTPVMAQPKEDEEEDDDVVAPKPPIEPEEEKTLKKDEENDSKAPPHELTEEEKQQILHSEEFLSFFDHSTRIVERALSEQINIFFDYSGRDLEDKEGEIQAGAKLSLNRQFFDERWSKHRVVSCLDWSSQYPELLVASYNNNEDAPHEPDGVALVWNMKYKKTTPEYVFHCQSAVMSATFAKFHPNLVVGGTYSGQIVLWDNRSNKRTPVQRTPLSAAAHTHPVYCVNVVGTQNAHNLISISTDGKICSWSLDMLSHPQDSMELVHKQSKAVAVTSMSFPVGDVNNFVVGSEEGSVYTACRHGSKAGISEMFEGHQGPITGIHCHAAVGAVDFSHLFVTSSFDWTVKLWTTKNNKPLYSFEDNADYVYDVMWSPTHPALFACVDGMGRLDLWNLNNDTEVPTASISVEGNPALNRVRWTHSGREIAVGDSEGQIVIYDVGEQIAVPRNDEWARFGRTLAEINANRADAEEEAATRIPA
inactive: alvocidib 0.002 | Tubastatin A 0.007 | [1] -0.021 | defactinib -0.011 | [2] 0.012 | encorafenib -0.007 | [3] -0.012 | alisertib -0.011 | [4] 0.004 | gefitinib 0.006 | lapatinib -0.003 | pictilisib -0.017 | crizotinib -0.003 | [5] -0.004 | duvelisib -0.002 | gandotinib 0.009 | tozasertib 0.012 | doramapimod 0.006 | bafetinib 0.03 | [6] -0.003

FPGT (UniProt O14772)
UniProt O14772, sequence (O14772 whole entry, looked up): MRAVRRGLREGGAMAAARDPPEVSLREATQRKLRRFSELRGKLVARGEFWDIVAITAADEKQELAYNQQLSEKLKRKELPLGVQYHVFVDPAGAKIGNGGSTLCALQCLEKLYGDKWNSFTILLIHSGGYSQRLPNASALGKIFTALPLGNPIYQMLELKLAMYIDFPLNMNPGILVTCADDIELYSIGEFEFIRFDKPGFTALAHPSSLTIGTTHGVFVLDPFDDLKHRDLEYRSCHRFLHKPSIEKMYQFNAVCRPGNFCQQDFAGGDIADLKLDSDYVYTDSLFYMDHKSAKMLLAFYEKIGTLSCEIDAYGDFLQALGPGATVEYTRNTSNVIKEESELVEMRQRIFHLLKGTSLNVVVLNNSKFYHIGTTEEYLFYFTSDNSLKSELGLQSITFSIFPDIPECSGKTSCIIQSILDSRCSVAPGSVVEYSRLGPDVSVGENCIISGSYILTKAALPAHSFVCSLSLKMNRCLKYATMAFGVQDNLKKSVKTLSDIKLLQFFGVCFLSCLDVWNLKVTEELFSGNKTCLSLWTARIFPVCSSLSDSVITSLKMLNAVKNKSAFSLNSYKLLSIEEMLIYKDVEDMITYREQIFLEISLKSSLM
active: [5] 0.319
inactive: alvocidib 0.031 | Tubastatin A -0.111 | [1] -0.011 | defactinib 0.008 | [2] -0.02 | encorafenib 0.011 | [3] 0.058 | alisertib 0.002 | [4] 0.002 | gefitinib 0.013 | lapatinib 0.005 | pictilisib 0.019 | crizotinib -0.077 | duvelisib 0.006 | gandotinib -0.085 | tozasertib 0.012 | doramapimod 0.054 | bafetinib -0.043 | [6] -0.012

EPRS (UniProt P07814)
inactive: alvocidib 0.012 | Tubastatin A -0.11 | [1] 0.002 | defactinib 0.003 | [2] -0.015 | encorafenib -0.004 | [3] 0.107 | alisertib 0.015 | [4] -0.01 | gefitinib -0.032 | lapatinib -0.005 | pictilisib 0.006 | crizotinib -0.042 | [5] 0.015 | duvelisib 0.031 | gandotinib -0.069 | tozasertib 0.012 | doramapimod 0.02 | bafetinib 0.003 | [6] 0.019

EEF1A1P5 (UniProt Q5VTE0)
inactive: alvocidib -0.022 | Tubastatin A -0.065 | [1] -0.021 | defactinib -0.015 | [2] -0.218 | encorafenib -0.027 | [3] 0.127 | alisertib 0.023 | [4] 0.009 | gefitinib 0 | lapatinib -0.006 | pictilisib 0.027 | crizotinib -0.026 | [5] -0.114 | duvelisib -0.098 | gandotinib 0.044 | tozasertib -0.001 | doramapimod 0.011 | bafetinib -0.017 | [6] 0.117

ETHE1 (UniProt O95571)
UniProt O95571, sequence (O95571 whole entry, looked up): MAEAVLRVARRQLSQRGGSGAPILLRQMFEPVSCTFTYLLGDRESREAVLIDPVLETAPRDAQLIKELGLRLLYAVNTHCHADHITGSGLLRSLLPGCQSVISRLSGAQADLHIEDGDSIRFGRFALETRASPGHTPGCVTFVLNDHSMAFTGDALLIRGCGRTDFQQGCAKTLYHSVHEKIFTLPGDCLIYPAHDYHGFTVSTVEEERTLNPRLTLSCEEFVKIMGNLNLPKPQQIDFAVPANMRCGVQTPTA
inactive: alvocidib -0.076 | Tubastatin A 0.035 | [1] -0.014 | defactinib -0.008 | [2] -0.021 | encorafenib 0.008 | [3] 0.037 | alisertib 0.094 | [4] 0.022 | gefitinib -0.14 | lapatinib 0.049 | pictilisib -0.049 | crizotinib -0.022 | [5] -0.034 | duvelisib -0.011 | gandotinib 0.016 | tozasertib -0.06 | doramapimod 0.005 | bafetinib 0.038 | [6] 0.018

EIF3I (UniProt Q13347)
UniProt Q13347, sequence (Q13347 whole entry, looked up): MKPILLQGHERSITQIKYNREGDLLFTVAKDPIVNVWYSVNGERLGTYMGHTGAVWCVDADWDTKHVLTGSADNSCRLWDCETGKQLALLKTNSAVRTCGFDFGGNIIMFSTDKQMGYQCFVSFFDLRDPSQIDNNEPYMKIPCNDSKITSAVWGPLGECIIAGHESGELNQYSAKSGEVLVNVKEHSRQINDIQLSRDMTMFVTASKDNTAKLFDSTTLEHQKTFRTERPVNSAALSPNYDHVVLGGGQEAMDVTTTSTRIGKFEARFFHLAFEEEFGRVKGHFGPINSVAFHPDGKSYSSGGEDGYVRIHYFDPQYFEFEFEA
inactive: alvocidib 0.034 | Tubastatin A -0.126 | [1] 0.01 | defactinib 0.002 | [2] -0.043 | encorafenib -0.018 | [3] 0.156 | alisertib 0.003 | [4] 0.009 | gefitinib -0.03 | lapatinib -0.009 | pictilisib -0.015 | crizotinib -0.004 | [5] -0.003 | duvelisib -0.009 | gandotinib -0.022 | tozasertib 0.008 | doramapimod 0.029 | bafetinib -0.052 | [6] 0.01

FAM120B (UniProt Q96EK7)
UniProt Q96EK7, sequence (Q96EK7 whole entry, looked up): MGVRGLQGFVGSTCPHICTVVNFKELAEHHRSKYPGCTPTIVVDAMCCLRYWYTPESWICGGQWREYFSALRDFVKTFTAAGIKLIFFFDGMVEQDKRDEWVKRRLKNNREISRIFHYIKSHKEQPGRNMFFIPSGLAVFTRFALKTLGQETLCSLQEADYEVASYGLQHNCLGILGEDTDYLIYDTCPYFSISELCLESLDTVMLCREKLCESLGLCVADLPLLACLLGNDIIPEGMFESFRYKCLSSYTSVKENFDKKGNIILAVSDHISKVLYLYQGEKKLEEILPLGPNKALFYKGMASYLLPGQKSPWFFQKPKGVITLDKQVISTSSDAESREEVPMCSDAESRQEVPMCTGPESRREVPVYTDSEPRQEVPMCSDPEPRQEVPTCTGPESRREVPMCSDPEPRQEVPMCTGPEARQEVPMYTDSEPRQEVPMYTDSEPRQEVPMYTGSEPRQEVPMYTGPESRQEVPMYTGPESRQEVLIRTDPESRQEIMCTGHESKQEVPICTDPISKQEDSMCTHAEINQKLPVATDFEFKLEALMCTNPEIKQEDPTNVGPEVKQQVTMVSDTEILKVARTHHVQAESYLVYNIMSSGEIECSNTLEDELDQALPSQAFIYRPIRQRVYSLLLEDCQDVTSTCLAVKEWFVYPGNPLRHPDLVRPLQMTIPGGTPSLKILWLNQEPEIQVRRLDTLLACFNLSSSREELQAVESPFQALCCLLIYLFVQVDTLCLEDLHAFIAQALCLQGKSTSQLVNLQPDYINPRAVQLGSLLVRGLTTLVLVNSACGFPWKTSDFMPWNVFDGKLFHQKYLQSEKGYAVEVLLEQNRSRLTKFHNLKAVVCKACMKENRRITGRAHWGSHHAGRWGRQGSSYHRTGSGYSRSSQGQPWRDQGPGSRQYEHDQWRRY
inactive: alvocidib -0.005 | Tubastatin A -0.063 | [1] 0.016 | defactinib 0.073 | [2] -0.02 | encorafenib 0.029 | [3] 0.034 | alisertib -0.007 | [4] -0.001 | gefitinib 0.021 | lapatinib 0.041 | pictilisib -0.012 | crizotinib -0.021 | [5] -0.018 | duvelisib -0.021 | gandotinib -0.051 | tozasertib -0.064 | doramapimod 0.021 | bafetinib -0.045 | [6] 0.045

ENY2 (UniProt Q9NPA8)
UniProt Q9NPA8, sequence (Q9NPA8 whole entry, looked up): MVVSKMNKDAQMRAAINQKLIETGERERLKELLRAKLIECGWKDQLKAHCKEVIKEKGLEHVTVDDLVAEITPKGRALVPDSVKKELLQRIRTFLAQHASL
inactive: Tubastatin A -0.024 | [1] 0.016 | defactinib 0.096 | [2] -0.084 | encorafenib 0.004 | [3] -0.003 | alisertib 0.024 | [4] -0.019 | gefitinib -0.016 | lapatinib 0.025 | pictilisib -0.024 | crizotinib 0.031 | duvelisib 0.034 | tozasertib 0.019 | doramapimod -0.021 | bafetinib -0.07
active: alvocidib 0.351 | [5] 0.726 | gandotinib -0.386 | [6] -0.529

FYCO1 isoform 4 (UniProt Q9BQS8)
inactive: alvocidib -0.052 | Tubastatin A 0 | [1] -0.001 | defactinib -0.002 | [2] -0.006 | encorafenib 0.033 | [3] 0.024 | alisertib 0.018 | [4] 0.018 | gefitinib 0.016 | lapatinib -0.005 | pictilisib -0.018 | crizotinib -0.018 | [5] -0.114 | duvelisib 0.036 | gandotinib 0.229 | tozasertib 0.021 | doramapimod -0.009 | bafetinib -0.019 | [6] 0.176

FBXO9 (UniProt Q9UK97)
UniProt Q9UK97, sequence (Q9UK97 whole entry, looked up): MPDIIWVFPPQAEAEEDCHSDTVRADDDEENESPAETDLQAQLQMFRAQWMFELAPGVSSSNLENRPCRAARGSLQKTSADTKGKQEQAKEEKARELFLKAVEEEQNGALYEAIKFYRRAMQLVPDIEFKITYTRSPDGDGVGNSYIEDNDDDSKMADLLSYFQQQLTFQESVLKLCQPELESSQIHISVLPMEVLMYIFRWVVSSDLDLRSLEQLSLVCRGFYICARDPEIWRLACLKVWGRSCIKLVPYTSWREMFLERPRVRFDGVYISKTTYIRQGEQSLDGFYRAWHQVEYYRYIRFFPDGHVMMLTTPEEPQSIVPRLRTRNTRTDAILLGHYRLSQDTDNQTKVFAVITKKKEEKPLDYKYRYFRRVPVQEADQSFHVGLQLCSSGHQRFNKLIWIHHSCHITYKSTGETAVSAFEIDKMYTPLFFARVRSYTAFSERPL
inactive: alvocidib 0.099 | Tubastatin A -0.006 | [1] -0.015 | defactinib 0.104 | [2] 0.037 | encorafenib 0.078 | [3] -0.042 | alisertib -0.011 | gefitinib 0.04 | lapatinib -0.334 | pictilisib -0.107 | crizotinib -0.023 | [5] 0.08 | duvelisib -0.012 | gandotinib -0.141 | tozasertib 0.041 | doramapimod 0.044 | bafetinib 0 | [6] -0.104
active: [4] -0.402

FAM98A (UniProt Q8NCA5)
UniProt Q8NCA5, sequence (Q8NCA5 whole entry, looked up): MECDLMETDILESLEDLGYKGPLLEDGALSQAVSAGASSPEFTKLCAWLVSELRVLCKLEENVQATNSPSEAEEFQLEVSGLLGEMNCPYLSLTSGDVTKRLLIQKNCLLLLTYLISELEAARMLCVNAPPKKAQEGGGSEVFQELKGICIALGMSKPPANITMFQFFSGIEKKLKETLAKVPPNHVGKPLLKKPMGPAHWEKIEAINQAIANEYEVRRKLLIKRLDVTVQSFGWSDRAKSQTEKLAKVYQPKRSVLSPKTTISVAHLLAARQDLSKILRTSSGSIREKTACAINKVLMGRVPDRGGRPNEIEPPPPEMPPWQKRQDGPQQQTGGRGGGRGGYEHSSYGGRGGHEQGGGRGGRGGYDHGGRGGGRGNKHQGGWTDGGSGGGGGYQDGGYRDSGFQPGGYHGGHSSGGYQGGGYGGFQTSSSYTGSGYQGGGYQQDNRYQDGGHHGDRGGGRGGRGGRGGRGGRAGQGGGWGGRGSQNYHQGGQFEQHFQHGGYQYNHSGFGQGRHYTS
inactive: alvocidib 0.042 | Tubastatin A -0.04 | [1] 0.028 | defactinib 0.01 | [2] 0.086 | encorafenib -0.004 | [3] 0.025 | alisertib -0.028 | [4] -0.014 | gefitinib 0.037 | lapatinib 0.001 | pictilisib -0.024 | crizotinib 0.007 | [5] 0.074 | duvelisib -0.024 | gandotinib -0.059 | tozasertib 0.023 | doramapimod -0.015 | bafetinib 0.012 | [6] 0

ESRRA (UniProt P11474)
UniProt P11474, sequence (P11474 whole entry, looked up): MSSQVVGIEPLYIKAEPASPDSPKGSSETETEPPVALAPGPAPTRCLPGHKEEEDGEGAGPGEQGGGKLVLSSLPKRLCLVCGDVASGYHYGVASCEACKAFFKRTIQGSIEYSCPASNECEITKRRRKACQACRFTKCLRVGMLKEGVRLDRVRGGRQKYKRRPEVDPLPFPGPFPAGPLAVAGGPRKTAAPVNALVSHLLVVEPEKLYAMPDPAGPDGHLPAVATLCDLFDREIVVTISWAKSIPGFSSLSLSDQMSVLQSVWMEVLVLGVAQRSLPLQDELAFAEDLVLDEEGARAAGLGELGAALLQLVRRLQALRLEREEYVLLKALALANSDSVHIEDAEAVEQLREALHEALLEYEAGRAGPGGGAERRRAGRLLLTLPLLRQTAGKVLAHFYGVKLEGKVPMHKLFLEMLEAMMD
inactive: alvocidib 0.167 | Tubastatin A -0.169 | [1] 0.033 | defactinib -0.086 | [2] -0.04 | encorafenib 0.048 | [3] -0.072 | alisertib -0.045 | [4] -0.029 | gefitinib 0.07 | lapatinib 0.026 | pictilisib -0.049 | crizotinib -0.025 | duvelisib 0.088 | gandotinib -0.115 | tozasertib 0.088 | doramapimod -0.028 | bafetinib 0.052 | [6] -0.149
active: [5] 0.444
